# Assay results as given in PubChem BioAssay (Tox21).
# A number with no mark means an inactive call. Inconclusive results are not listed. Entries that show only a call come without a potency. Active and inactive are the calls of the source. Unless noted, calls follow the shape of the dose curve; as a rule, active = well fitted curve in the direction sought with a large enough effect in the repeat runs; inconclusive = weak or mixed curves; inactive = no such curve, though single readings can be large; an effect the other way counts as inactive or inconclusive.
# What was measured:
# [1] = target: Thyrotropin receptor (Homo sapiens) (UniProt P16473); assay: qHTS assay to identify small molecule agonists of the thyroid stimulating hormone receptor (TSHR) signaling pathway (AID 1224843; calls by dose curve; also: nearly all actives have a fitted effect of over 45% in size)
# Sequence of Thyrotropin receptor (Homo sapiens) (P16473 whole entry, looked up): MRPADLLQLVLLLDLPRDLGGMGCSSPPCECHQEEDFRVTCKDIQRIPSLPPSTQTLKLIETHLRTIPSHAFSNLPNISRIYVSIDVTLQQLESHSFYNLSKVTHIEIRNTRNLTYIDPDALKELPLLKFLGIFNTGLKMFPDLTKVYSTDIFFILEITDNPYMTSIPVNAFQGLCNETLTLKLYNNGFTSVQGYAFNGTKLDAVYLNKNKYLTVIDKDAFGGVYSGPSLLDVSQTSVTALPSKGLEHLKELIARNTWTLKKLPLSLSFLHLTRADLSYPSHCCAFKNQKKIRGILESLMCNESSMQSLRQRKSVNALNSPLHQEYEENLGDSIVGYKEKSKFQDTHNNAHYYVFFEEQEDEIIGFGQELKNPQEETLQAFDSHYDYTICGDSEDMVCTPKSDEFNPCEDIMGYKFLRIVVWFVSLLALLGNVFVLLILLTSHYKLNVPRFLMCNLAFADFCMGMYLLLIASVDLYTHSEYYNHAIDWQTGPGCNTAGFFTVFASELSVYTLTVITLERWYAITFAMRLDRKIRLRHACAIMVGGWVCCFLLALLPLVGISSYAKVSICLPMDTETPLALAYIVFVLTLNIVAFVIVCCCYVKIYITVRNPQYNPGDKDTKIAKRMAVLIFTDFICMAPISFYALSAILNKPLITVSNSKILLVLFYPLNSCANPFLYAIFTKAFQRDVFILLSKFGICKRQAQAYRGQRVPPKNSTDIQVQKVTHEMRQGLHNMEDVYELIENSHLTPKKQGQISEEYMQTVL
# Procedure, shortened: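 Using 15 concentrations per compound in triplicate, cAMP production was monitored in TSHR-HEK293 cells after 30 min compound incubation at RT; HTRF reagents followed, with fluorescence intensity recorded after 1 h.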
# [2] = qHTS assay to identify small molecule agonists of H2AX (AID 1224845; active = well fitted activation curve with a large enough effect in the signal ratio in the repeat runs, not every such curve was filed as active; the % refers to the signal ratio)
# Procedure, shortened: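 Wild-type CHO-K1 cells plated overnight, then exposed 3 hr at 37C to compounds at 15 concentrations (0.76% DMSO). Lysed, then HTRF anti-pH2AX(S139)-cryptate/anti-H2AX-d2 detection after 24 hr at room temperature; emissions 665 and 620 nm.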
# [3] = qHTS assay to identify small molecule agonists of the hypoxia (HIF-1) signaling pathway (AID 1224846; active = well fitted activation curve with a large enough effect in the signal ratio in the repeat runs, not every such curve was filed as active; the % refers to the signal ratio)
# Procedure, shortened: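 Compounds from the Tox21 10K library, dissolved in DMSO, are tested for induction of a hypoxia response element–controlled beta-lactamase reporter in ME-180 cells. Exposure lasts 17 hrs at 37C after a 5 hr settling period, followed by CCF4-AM FRET substrate.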
# [4] = qHTS assay to identify small molecule agonists of H2AX - cell viability counter screen (AID 1224847; calls by dose curve; also: nearly all actives have a fitted effect of over 30% in size; also: potency is read from the fitted curve at half-maximal effect; as to activity change, negative = cytotoxicity: top concentration of the series differs between compounds)
# Procedure, shortened: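 Wild-type CHO-K1 cells (10% FBS medium) were plated overnight at 37C, exposed to compounds at 15 concentrations for 3 hr at 37C (0.76% DMSO final), and viability was read as CellTiter-Glo luminescence after 30 min at room temperature.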
# [5] = qHTS assay to identify small molecule antagonists of the estrogen related receptor (ERR) signaling pathway from Tox21 library (AID 1224848); also: nearly all actives have a fitted effect of over 50% in size
# Procedure, shortened: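 Tox21 10K compounds in DMSO tested for ERR pathway antagonism in NTP's ERR cell line; 18 h, 37 C exposure; ONE-Glo luminescence.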
# [6] = qHTS assay to identify small molecule agonists of the estrogen related receptor (ERR) signaling pathway from Tox21 library (AID 1224849; calls by dose curve; also: nearly all actives have a fitted effect of over 15% in size); conditions: ERR reporter cell line, ONE-Glo luciferase, 18 h; at 92.4 µM (top of the series) unless noted
# Procedure, shortened: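 Cells carrying the ERR reporter were plated and allowed to settle for 6 h, exposed to library compounds for 18 h at 37 C, then lysed with ONE-Glo and luminescence measured.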
# [7] = qHTS RealTime-Glo MT Cell Viability Assay in HepG2 cells - 24 hour (AID 1224867); also: nearly all actives have a fitted effect of over 50% in size
# Procedure, shortened: (§1)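 Luminescence read-out: viable HepG2 cells reduce a prosubstrate to a NanoLuc substrate, giving a signal proportional to live cell number. Reads taken at 0, 8, 16, 24, 32 and 40 h of compound exposure at 37 C.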
# [8] = qHTS RealTime-Glo MT Cell Viability Assay in HEK293 cells - 32 hour (AID 1224868); also: top concentration of the series differs between compounds; nearly all actives have a fitted effect of over 50% in size
# Procedure, shortened: (§2)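 Nonlytic real-time viability readout: viable cells convert prosubstrate to NanoLuc substrate, giving luminescence proportional to live cell number. HEK293, 600 cells/well, compound added after 5 h, continuous culture at 37 C.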
# [9] = A CellTox Green Cytotoxicity Assay to monitor cytotoxicity in HEK293 cells - 0 hour (AID 1224869); also: nearly all actives have a fitted effect of over 50% in size
# Procedure, shortened: (§3)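 Cells (HEK293, 600/well) and dye reagent are dispensed together. After 5 h at 37 C, 23 nL compound is pinned in. Plates stay at 37 C for 40 h with fluorescence read at 0h, 8h, 16h, 24h, 32h and 40h.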
# [10] = A CellTox Green Cytotoxicity Assay to monitor cytotoxicity in HEK293 cells - 40 hour (AID 1224871); also: nearly all actives have a fitted effect of over 45% in size
# Procedure, shortened: as §3
# [11] = qHTS RealTime-Glo MT Cell Viability Assay in HEK293 cells - 16 hour (AID 1224872)
# Procedure, shortened: as §2
# [12] = qHTS RealTime-Glo MT Cell Viability Assay in HepG2 cells - 8 hour (AID 1224873); also: nearly all actives have a fitted effect of over 55% in size
# Procedure, shortened: (§4)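 HepG2 cells mixed with RealTime-Glo MT reagents (NanoLuc plus cell-permeant prosubstrate) were seeded at 600 cells/well, incubated 5 h at 37 C/5% CO2, then pinned with compounds in DMSO; nonlytic luminescence tracked viability during 40 h treatment.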
# [13] = qHTS RealTime-Glo MT Cell Viability Assay in HEK293 cells - 40 hour (AID 1224874); conditions: RealTime-Glo luminescence; max response: active compounds read low; also: nearly all actives have a fitted effect of over 50% in size
# Procedure, shortened: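 Real-time viability in HEK293: signal arises when living cells convert a prosubstrate for NanoLuc in the medium, so luminescence tracks viable cell number. Compound (23 nL, DMSO) added 5 h post-seeding; kinetic reads at 0–40 h, 37 C.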
# [14] = A CellTox Green Cytotoxicity Assay to monitor cytotoxicity in HEK293 cells - 24 hour (AID 1224875); also: nearly all actives have a fitted effect of over 45% in size
# Procedure, shortened: as §3
# [15] = A CellTox Green Cytotoxicity Assay to monitor cytotoxicity in HepG2 cells - 16 hour (AID 1224876); also: nearly all actives have a fitted effect of over 45% in size
# Procedure, shortened: (§5)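 Cells and non-lytic dye reagent are dispensed together (600 HepG2 cells/well) and incubated 5 h before DMSO compound transfer. Kinetic fluorescence is then recorded in the same wells during 40 h at 37 C.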
# [16] = qHTS RealTime-Glo MT Cell Viability Assay in HepG2 cells - 32 hour (AID 1224877); also: nearly all actives have a fitted effect of over 55% in size
# Procedure, shortened: as §1
# [17] = A CellTox Green Cytotoxicity Assay to monitor cytotoxicity in HepG2 cells - 40 hour (AID 1224879); also: nearly all actives have a fitted effect of over 40% in size
# Procedure, shortened: as §5
# [18] = A CellTox Green Cytotoxicity Assay to monitor cytotoxicity in HepG2 cells - 24 hour (AID 1224878); also: nearly all actives have a fitted effect of over 45% in size
# Procedure, shortened: as §5
# [19] = qHTS RealTime-Glo MT Cell Viability Assay in HepG2 cells - 40 hour (AID 1224870); also: nearly all actives have a fitted effect of over 50% in size
# Procedure, shortened: as §4
smiles,measurement,setting,value
Cc1cccc(C)c1NC(=O)c1ccccc1C(=O)O,Potency,[1],inactive
same,outcome,[2],inactive
same,outcome,[3],inactive
same,Potency,[4],inactive
same,Potency,[5],inactive
same,"activity change, positive = activation",[6],2.58% [at 42.5 µM]
same,outcome,[7],inactive
same,Potency,[8],inactive
same,outcome,[9],inactive
same,Potency,[10],inactive
same,Potency,[11],inactive
same,outcome,[12],inactive
same,max response,[13],2.81%
same,outcome,[14],inactive
same,outcome,[15],inactive
same,outcome,[16],inactive
same,Potency,[17],inactive
CCCCC(CC)COCCO (stereo not given),Potency,[1],inactive
same,outcome,[2],inactive
same,outcome,[3],inactive
same,Potency,[4],inactive
same,"activity change, positive = activation",[6],5.52%
same,outcome,[7],inactive
same,Potency,[8],inactive
same,outcome,[9],inactive
same,Potency,[10],inactive
same,Potency,[11],inactive
same,outcome,[12],inactive
same,max response,[13],-0.338%
same,outcome,[14],inactive
same,outcome,[15],inactive
same,outcome,[18],inactive
Nc1ccc([N+](=O)[O-])c(N)c1,Potency,[1],inactive
same,outcome,[2],inactive
same,outcome,[3],inactive
same,Potency,[4],inactive
same,"activity change, positive = activation",[6],5.15%
same,outcome,[7],inactive
same,outcome,[9],inactive
same,outcome,[19],inactive
same,Potency,[10],inactive
same,Potency,[11],inactive
same,outcome,[12],inactive
same,max response,[13],-10.3%
same,outcome,[14],inactive
same,outcome,[15],inactive
same,outcome,[16],inactive
same,Potency,[17],inactive
CCCC/C=C/C=C\C=O,Potency,[1],inactive
same,outcome,[2],inactive
same,outcome,[3],inactive
same,Potency,[4],1600 nM (active)
same,outcome,[7],inactive
same,Potency,[8],inactive
same,outcome,[9],inactive
same,Potency,[10],inactive
same,Potency,[11],inactive
same,outcome,[12],inactive
same,max response,[13],0.84%
same,outcome,[14],inactive
same,outcome,[15],inactive
same,outcome,[16],inactive
same,outcome,[18],inactive
same,Potency,[17],inactive
CC(S)C(=O)NCC(=O)O (stereo not given),Potency,[1],inactive
same,outcome,[2],inactive
same,outcome,[3],inactive
same,Potency,[4],inactive
same,outcome,[7],inactive
same,Potency,[8],inactive
same,outcome,[19],inactive
same,outcome,[12],inactive
same,max response,[13],11.2%
same,outcome,[15],inactive
same,outcome,[16],inactive
same,Potency,[17],inactive
COc1ccc2c(c1)C(=O)N(CCc1ccc(S(=O)(=O)NC(=O)NC3CCCCC3)cc1)C(=O)C2(C)C,Potency,[1],inactive
same,outcome,[2],inactive
same,outcome,[3],inactive
same,Potency,[4],inactive
same,outcome,[7],inactive
same,Potency,[8],inactive
same,outcome,[9],inactive
same,outcome,[19],inactive
same,Potency,[10],inactive
same,outcome,[12],inactive
same,max response,[13],-9.27%
same,outcome,[14],inactive
same,outcome,[16],inactive
same,Potency,[17],inactive
C[C@@H](O)[C@H]1C(=O)N2C(C(=O)O)=C(SCCN=CN)C[C@H]12,Potency,[1],inactive
same,outcome,[2],inactive
same,Potency,[4],inactive
same,"activity change, positive = activation",[6],5.47% [at 42.5 µM]
same,outcome,[7],inactive
same,Potency,[8],inactive
same,outcome,[9],inactive
same,outcome,[19],inactive
same,Potency,[10],inactive
same,Potency,[11],inactive
same,outcome,[12],inactive
same,max response,[13],2.62%
same,outcome,[14],inactive
same,outcome,[15],inactive
same,outcome,[16],inactive
same,outcome,[18],inactive
Cc1nc2n(c(=O)c1CCN1CCC(c3noc4cc(F)ccc34)CC1)CCC[C@H]2O,activation,[1],-7.95% [at 19 µM]
same,activation (H2AX phosphorylation),[2],-1.87% [at 31.6 µM]
same,activation,[3],-0.458% [at 15.8 µM]
same,"activity change, negative = cytotoxicity",[4],-0.277% [at 31.6 µM]
same,"activity, negative = inhibition",[5],3.9% [at 19 µM]
same,"activity change, positive = activation",[6],2.19% [at 19 µM]
same,"activity change, negative = cytotoxicity",[7],1.28% [at 15.8 µM]
same,cytotoxicity,[9],0.136% [at 15.8 µM]
same,"activity change, negative = cytotoxic",[19],0.984% [at 15.8 µM]
same,cytotoxicity increase,[10],6.76% [at 15.8 µM]
same,"viability change, negative = cytotoxic",[12],-0.0945% [at 15.8 µM]
same,activity change,[14],-3.48% [at 15.8 µM]
same,cytotoxicity,[18],0.861% [at 15.8 µM]
same,cytotoxicity increase,[17],0.318% [at 15.8 µM]
